The text below walks through data of PubChem BioAssay (NCATS).

Records with an inconclusive call do not appear. Where a call stands in place of a potency, no number is given. Activity calls are given as the source filed them. The call rests on the fitted dose curve; in most records, active means well fitted cell-killing curve with a large enough effect; inconclusive means small, poorly fitted or top-dose-only effect; inactive means flat fitted curve, though single readings scatter.
Potency means the concentration at half of the fitted maximal effect.

The assay is described as follows: Cell Viability - LYMP2-007 (AID 979).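 Further: cells exposed to compound for 24 h before reading; nearly all actives have a fitted effect of over 60% in size.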 As to conditions: LYMP2-007 lymphoblastoid cell viability; series mostly up to 92.2 µM. An outline of the steps: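 Measured via luciferase-based ATP quantitation: lymphoblastoid cells, 24 hr compound exposure at 37 C, AC50 from Hill fits.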
Consider `Oc1cccc(Cl)c1Cl`, for which the Potency entry is “inactive”.
For `CCC/C=N/O` the value was “inactive”; for `Nc1cccc2ccccc12`, 39.8 µM (active); for `Cc1cnc[nH]1`, “inactive”.
For `CN(C)N=O`, the Potency entry is “inactive”.
For the molecule `COc1c(C(C)(C)C)cc([N+](=O)[O-])c(C)c1[N+](=O)[O-]`, the Potency entry is “inactive”.
As to `C=C(Cl)CCl`, the Potency entry is “inactive”.
With `ClCCOCOCCCl`, the Potency result is “inactive”.
To `CC12CC1(C)C(=O)N(c1cc(Cl)cc(Cl)c1)C2=O` (centres undefined) belongs “inactive”; to `CC(C)(Cl)[N+](=O)[O-]`, “inactive”; to `Cl/C=C/Cl`, “inactive”.
Regarding `CCCCOCC1CO1` (centres undefined), the Potency entry was “inactive”.
To `O=C(O)c1cccc(Cl)c1` belongs “inactive”; to `C1CC2OC2CC1C1CO1` (centres undefined), “inactive”; to `Brc1cccc(-c2ccccc2)c1`, “inactive”.
For `Oc1c(Cl)cccc1Cl` the value was “inactive”; for `ClCCOCCCl`, “inactive”.
As to `CCNCC`, the Potency result is “inactive”.
Regarding `CC(C)C#N`, the Potency result is “inactive”.
For `Cl/C=C\Cl` the value was “inactive”; for `c1ccc2c(c1)CCNC2`, “inactive”.
To `CCBr` belongs “inactive”; to `O=[N+]([O-])c1ccc(Cl)c(Cl)c1Cl`, “inactive”; to `N#CCCC#N`, “inactive”.
Turning to `Cc1ccccc1[N+](=O)[O-]`, the Potency entry is “inactive”.
For `OCCBr` the value was “inactive”.
For `C=CC(=O)OCCN(C)C` the value was “inactive”.
On to `CC(C)(C)C(O)(CCc1ccc(Cl)cc1)Cn1cncn1` (centres undefined), for which the Potency result was “inactive”.
As to `N#CCCCCC#N`, the Potency entry was “inactive”.
Consider `CN=C=O`, for which the Potency result is “inactive”.
To `c1ccc(C2CO2)cc1` (centres undefined) belongs “inactive”; to `CCCCCC[N+](=O)[O-]`, “inactive”; to `OCC(Cl)CCl` (centres undefined), “inactive”.
As for `COc1ccc(C=O)cc1`, the Potency result was “inactive”.
`Nc1ccc(Cl)c(Cl)c1`: the Potency result is “inactive”.
Take `CC(=O)[O-].CC(=O)[O-].CC(=O)[O-].[Cr+3]`: the Potency result is “inactive”.
As for `CC(=O)CCC(C)=O`, the Potency result was “inactive”.
For `C=CC(=O)OCC(CC)CCCC` (centres undefined) the value was “inactive”; for `CC(C#N)CCC#N` (centres undefined), “inactive”.
